Our source for the binding signal values is publication PMC5892938, “SARNAclust: Semi-automatic detection of RNA protein binding motifs from immunoprecipitation data”.

In all, about 11,000 sequences were measured (“log2 fold change”: median about 0.00022, highest 2% from about 0.34 on). The list shows a part of the results.

This assay addresses GST-SBP-SLBP (stem-loop binding protein) (Homo sapiens, UniProt Q14493 1-270). Nature of the assay: targeted RNA Bind-n-Seq; RBNS binding buffer: 25 mM Tris pH 7.5, 150 mM KCl, 3 mM MgCl2, 0.1% Tween, 0.5 mg/mL BSA, 1 mM DTT; 27 nM protein, 750 pM RNA pool; temperature not stated; high values mean tight binding. As to conditions: protein: recombinant; tags: N-terminal GST and SBP (pGEX6P1-SBP); structured_RNA. A digest of the protocol: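 The GST-SBP-tagged protein was expressed in Rosetta(DE3) pLysS E. coli, glutathione-purified and incubated at 27 nM with 750 pM of a designed, T7-transcribed RNA oligo pool in RBNS binding buffer. Bound RNA was reverse transcribed with a 10-nucleotide barcoded primer, PCR-amplified and sequenced on a MiSeq with 200-cycle paired-end reads. Reads were joined with FLASH, aligned with HISAT2 and collapsed by barcode. The binding signal is the DEseq log2 fold change of read counts per sequence.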
“GGUCACGUCUCAAUCAACUCCAUCGAGGGGGGGAAAACCCCUUUACCCUCCAAUUCAACAGCUCGCAGUCAAG”: the binding signal was found to be 0.49 ± 0.445 log2 fold change. The result for “GGUCACGUCUCAAUCAACUCAAACGAGGGGGGGAAAACCCCUUUACCCUCCAUAUCAACAGCUCGCAGUCAAG” reads 0.344 ± 0.458 log2 fold change.

Consider “GGUCACGUCUCAAUCAACUCAUACGAGGGGGGGAAAACCCCUUUACCCUCUCCAUCAACAGCUCGCAGUCAAG”, for which the binding signal was determined as 0.329 ± 0.398 log2 fold change. The result for “GGUCACGUCUCAAUCAACUCCAUCGAGGGGGGGAAAACCCCUUUACCCUCAAUAUCAACAGCUCGCAGUCAAG” reads 0.429 ± 0.437 log2 fold change; that for “GGUCACGUCUCAAUCAACUCAGAAGAGGGGGGGAAAACCCCUUUACCCUCCAAAUCAACAGCUCGCAGUCAAG”, 0.431 ± 0.433 log2 fold change; that for “GGUCACGUCUCAAUCAACUCCAAAGAGGGGGGGAAAACCCCUUUACCCUCAACCUCAACAGCUCGCAGUCAAG”, 0.316 ± 0.391 log2 fold change. Consider “GGUCACGUCUCAAUCAACUCCAAAGAGGGGGGGAAAACCCCUUUACCCUCCGCAUCAACAGCUCGCAGUCAAG”, for which the binding signal came to 0.352 ± 0.42 log2 fold change.

Turning to “GGUCACGUCUCAAUCAACUCCAAAGAGGGGGGGAAAACCCCUUUACCCUCACUUUCAACAGCUCGCAGUCAAG”, the binding signal worked out at 0.398 ± 0.419 log2 fold change. On to “GGUCACGUCUCAAUCAACUCCAAAGAGGGGGGGAAAACCCCUUUACCCUCCGUUUCAACAGCUCGCAGUCAAG”, for which the binding signal is 0.395 ± 0.435 log2 fold change. As for “GGUCACGUCUCAAUCAACUCCAAAGAGGGGGGGAAAACCCCUUUACCCUCGUCCUCAACAGCUCGCAGUCAAG”, the binding signal was found to be 0.369 ± 0.406 log2 fold change. Consider “GGUCACGUCUCAAUCAACUCCAAAGAGGGGGGGAAAACCCCUUUACCCUCCACAUCAACAGCUCGCAGUCAAG”, for which the binding signal is 0.399 ± 0.418 log2 fold change.

As for “GGUCACGUCUCAAUCAACUCAAUCGAGGGGGGGAAAACCCCUUUACCCUCACUCUCAACAGCUCGCAGUCAAG”, the binding signal came to 0.375 ± 0.412 log2 fold change. Consider “GGUCACGUCUCAAUCAACUCCAUCGAGGGGGGGAAAACCCCUUUACCCUCACUCUCAACAGCUCGCAGUCAAG”, for which the binding signal was determined as 0.322 ± 0.422 log2 fold change. Consider “GGUCACGUCUCAAUCAACUCUAUCGAGGGGGGGAAAACCCCUUUACCCUCACACUCAACAGCUCGCAGUCAAG”, for which the binding signal was found to be 0.573 ± 0.408 log2 fold change.

As for “GGUCACGUCUCAAUCAACUCACACGAGGGGGGGAAAACCCCUUUACCCUCUCUAUCAACAGCUCGCAGUCAAG”, the binding signal was 0.553 ± 0.407 log2 fold change. Regarding “GGUCACGUCUCAAUCAACUCUUCCGAGGGGGGGAAAACCCCUUUACCCUCACUAUCAACAGCUCGCAGUCAAG”, the binding signal is 0.347 ± 0.442 log2 fold change. The result for “GGUCACGUCUCAAUCAACUCUCCCGAGGGGGGGAAAACCCCUUUACCCUCACUAUCAACAGCUCGCAGUCAAG” reads 0.31 ± 0.449 log2 fold change; that for “GGUCACGUCUCAAUCAACUCUACAGAGGGGGGGAAAACCCCUUUACCCUCACUCUCAACAGCUCGCAGUCAAG”, 0.332 ± 0.424 log2 fold change; that for “GGUCACGUCUCAAUCAACUCUCUCGAGGGGGGGAAAACCCCUUUACCCUCACAAUCAACAGCUCGCAGUCAAG”, 0.571 ± 0.435 log2 fold change. On to “GGUCACGUCUCAAUCAACUCUAUCGAGGGGGGGAAAACCCCUUUACCCUCACAAUCAACAGCUCGCAGUCAAG”, for which the binding signal was found to be 0.599 ± 0.418 log2 fold change. As to “GGUCACGUCUCAAUCAACUCACACGAGGGGGGGAAAACCCCUUUACCCUCUACCUCAACAGCUCGCAGUCAAG”, the binding signal was 0.472 ± 0.426 log2 fold change.

With “GGUCACGUCUCAAUCAACUCAAUAGAGGGGGGGAAAACCCCUUUGCCCUCAACAUCAACAGCUCGCAGUCAAG”, the binding signal turned out to be 0.421 ± 0.37 log2 fold change. Take “GGUCACGUCUCAAUCAACUCCAUAGAGGGGGGGAAAACCCCUUUGCCCUCGAAAUCAACAGCUCGCAGUCAAG”: the binding signal came to 0.382 ± 0.389 log2 fold change. For the sequence “GGUCACGUCUCAAUCAACUCAAUAGAGGGGGGGAAAACCCCUUUGCCCUCAAUCUCAACAGCUCGCAGUCAAG”, the binding signal came out at 0.451 ± 0.42 log2 fold change.

As for “GGUCACGUCUCAAUCAACUCAAUAGAGGGGGGGAAAACCCCUUUGCCCUCGAAAUCAACAGCUCGCAGUCAAG”, the binding signal was found to be 0.399 ± 0.404 log2 fold change. On to “GGUCACGUCUCAAUCAACUCCUUAGAGGGGGGGAAAACCCCUUUGCCCUCAUACUCAACAGCUCGCAGUCAAG”, for which the binding signal was 0.464 ± 0.44 log2 fold change. In the case of “GGUCACGUCUCAAUCAACUCAUUAGAGGGGGGGAAAACCCCUUUGCCCUCAAAAUCAACAGCUCGCAGUCAAG”, the binding signal was found to be 0.487 ± 0.428 log2 fold change. As to “GGUCACGUCUCAAUCAACUCACUAGAGGGGGGGAAAACCCCUUUGCCCUCAUACUCAACAGCUCGCAGUCAAG”, the binding signal was found to be 0.37 ± 0.365 log2 fold change. As for “GGUCACGUCUCAAUCAACUCAUUAGAGGGGGGGAAAACCCCUUUGCCCUCAUACUCAACAGCUCGCAGUCAAG”, the binding signal stood at 0.461 ± 0.451 log2 fold change.

Turning to “GGUCACGUCUCAAUCAACUCACUAGAGGGGGGGAAAACCCCUUUGCCCUCCAACUCAACAGCUCGCAGUCAAG”, the binding signal worked out at 0.317 ± 0.385 log2 fold change. Consider “GGUCACGUCUCAAUCAACUCAUUAGAGGGGGGGAAAACCCCUUUGCCCUCACCUUCAACAGCUCGCAGUCAAG”, for which the binding signal worked out at 0.303 ± 0.392 log2 fold change. With “GGUCACGUCUCAAUCAACUCAUUAGAGGGGGGGAAAACCCCUUUGCCCUCAUCUUCAACAGCUCGCAGUCAAG”, the binding signal came out at 0.356 ± 0.431 log2 fold change. Take “GGUCACGUCUCAAUCAACUCAACAGAGGGGGGGAAAACCCCUUUACCCUCAUUUUCAACAGCUCGCAGUCAAG”: the binding signal was 0.422 ± 0.451 log2 fold change.

For the sequence “GGUCACGUCUCAAUCAACUCCAUAGAGGGGGGGAAAACCCCUUUGCCCUCAUUUUCAACAGCUCGCAGUCAAG”, the binding signal worked out at 0.381 ± 0.414 log2 fold change. In the case of “GGUCACGUCUCAAUCAACUCCAUAGAGGGGGGGAAAACCCCUUUGCCCUCAAUUUCAACAGCUCGCAGUCAAG”, the binding signal came out at 0.426 ± 0.447 log2 fold change. Take “GGUCACGUCUCAAUCAACUCCAUAGAGGGGGGGAAAACCCCUUUACCCUCAUUUUCAACAGCUCGCAGUCAAG”: the binding signal is 0.342 ± 0.445 log2 fold change.
